Sampled rows, rich in hits. Any-hit rate of the full collection: about 3%.
Nrf2 inh: Nrf2 qHTS screen for inhibitors | A549 ARE-Fluc reporter, luciferase luminescence, 18-24 h | Potency, µM (highest dose often 46 µM), actives largely listed as inhibitors | hit rate 2.1% among 360,000 | AID 504444, 2011; also: nearly all actives have a fitted effect of over 60% in size
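In this cell-based qHTS, ARE-driven firefly luciferase in A549 cells reports Nrf2 activity; the luminescent signal after BugLite lysis is the measured value, with a prior CellTiter-Fluor read for cell health.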
GALK inh: qHTS Assay for Inhibitors of Human Galactokinase (GALK); Purified GALK, Kinase-Glo residual ATP luminescence; Potency, µM (series often up to 57.5 µM), usual class: inhibitors; hit rate 0.007% among 270,000; AID 1868, 2009; P51570
Target sequence (P51570 whole entry, looked up): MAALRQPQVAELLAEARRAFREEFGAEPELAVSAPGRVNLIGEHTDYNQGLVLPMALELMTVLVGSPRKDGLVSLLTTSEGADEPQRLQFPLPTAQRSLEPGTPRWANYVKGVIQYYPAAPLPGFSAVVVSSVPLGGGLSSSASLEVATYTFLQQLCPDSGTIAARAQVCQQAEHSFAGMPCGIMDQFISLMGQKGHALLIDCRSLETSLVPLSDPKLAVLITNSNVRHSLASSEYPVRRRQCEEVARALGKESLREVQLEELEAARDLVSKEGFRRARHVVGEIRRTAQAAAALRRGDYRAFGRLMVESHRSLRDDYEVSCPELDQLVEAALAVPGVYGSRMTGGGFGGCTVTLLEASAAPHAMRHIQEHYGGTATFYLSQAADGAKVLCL
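Kinase-Glo Plus luminescence measured ATP left after a 1 h room-temperature reaction. The reaction used 5 nM GALK, 100 uM galactose and 35 uM ATP at pH 8.0 (20 mM HEPES, 5 mM MgCl2, 60 mM NaCl, 1 mM DTT, 0.01% BSA).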
Nrf2 activator: qHTS of Nrf2 Activators; AREc32 ARE-luciferase reporter (MCF7-derived line), luminescence, 24 h; hit rate 0.31% among 410,000; Potency, µM (top dose mostly 46.1 µM), hits mostly activators; also: nearly all actives have a fitted effect of over 65% in size
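AREc32 cells carrying an ARE-driven firefly luciferase, 1000 cells/well in OPTI-MEM with 5% FBS, dosed after overnight attachment and incubated 24 hr at 37 deg C. Steady-Glo luminescence read after 30 min at RT.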
A549 viability: Nrf2 qHTS screen for inhibitors: counterscreen for cytotoxicity; A549 ARE-Fluc cells, CellTiter-Fluor viability, 18-24 h; hit rate 0.16% among 390,000; Potency, µM (top dose mostly 46 µM), usual class: inhibitors
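A549 ARE-Fluc cells in 5% FBS OPTI-MEM, 5000 cells/well, rested 2 h then exposed to compounds in concentration-response for 18-24 h at 37 °C. Viability by CellTiter-Fluor fluorescence (Ex 405/Em 525) after 30 min; luciferase luminescence (BugLite, 15 min, RT) read afterwards.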
rTrxR1 inhibitor: qHTS Assay for Inhibitors of Mammalian Selenoprotein Thioredoxin Reductase 1 (TrxR1): qHTS | Thioredoxin reductase 1, cytoplasmic (Rattus norvegicus), O89049 | recombinant rTrxR1, NADPH fluorescence consumption, selenite substrate | Potency, µM (titrated, usually from 114 µM), usual class: inhibitors | hit rate 1% among 390,000 | AID 588453, 2011; also: nearly all actives have a fitted effect of over 65% in size
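Rat TrxR1 (90 nM in the dispensed reagent) was pre-reduced with 400 uM NADPH for 5 min at room temperature, then incubated with compound for 15 min. After 400 uM selenite was added, NADPH fluorescence (Ex 340/Em 450 nm) was followed for 8 min.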
TrxR1 substrate: qHTS Assay for Substrates of Mammalian Selenoprotein Thioredoxin Reductase 1 (TrxR1): qHTS; Thioredoxin reductase 1, cytoplasmic (Rattus norvegicus), O89049; purified TrxR1 substrate turnover, NADPH consumption readout; hit rate 0.01% among 390,000; Potency, µM (series often up to 114 µM); AID 588456, 2011; also: nearly all actives have a fitted effect of over 50% in size
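Rat TrxR1, dispensed at 90 nM, was prereduced with 400 uM NADPH (final) for 5 min at ~22 deg C, then incubated with compound 15 min before 400 uM selenite. A first-read NADPH fluorescence drop versus no-compound background flagged substrates.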
Numbers stand for hits; n = inactive; u = inconclusive; x = no result given; ! = a repeat was not active; [ ] = another dose, or the depositor's remark. Calls follow the shape of the dose curve; as a rule, active = well fitted curve in the direction sought with a large enough effect; inconclusive = small, poorly fitted or top-dose-only effect, or another doubt; inactive = no such curve, though single readings can be large; an effect the other way counts as inactive or inconclusive.

SMILES	Nrf2 inh	GALK inh	Nrf2 activator	A549 viability	rTrxR1 inhibitor	TrxR1 substrate
Nc1ccc2c(c1)C(=O)N(c1ccc3ccccc3c1)C2=O	u	x	x	u	n	n
CC(=O)N(Cc1ccc(F)cc1)C1=C(NCc2ccccc2)C(=O)c2ccccc2C1=O	6.3µM	n	n	10µM	n	n
Cc1cc(F)ccc1S(=O)(=O)Nc1ccccc1C(=O)Nc1ccccc1N1CCOCC1	21µM	n	n	n	n	n
COc1cc(/C=C2\C(C)=C(C#N)c3nc(N)c(C#N)c(C)c32)ccc1OCC(=O)O	n	n	n	n	32µM	n
CCN(CC(=O)Nc1c(F)cccc1F)C(=O)c1cccc(S(=O)(=O)N2CCCc3ccccc32)c1	25.9µM	x	n	u	n	n
O=[N+]([O-])c1ccc(C=C2c3ccccc3-c3ccccc32)cc1	x	x	x	x	n	n
CCC(CO)[n+]1c(C)cc(/C=C2\Sc3ccccc3N2Cc2ccccc2)cc1C (stereo not given)	14.6µM	n	n	u	u	n
C=C(CN(C)C)C(=O)c1ccc(C)cc1C	n	x	u	n	2µM	n[11.4 µM]
O=C(NNC(=O)C12CC3CC(CC(C3)C1)C2)c1cccc([N+](=O)[O-])c1	n	n	10µM	n	n	n
COC(=O)/C(=C/c1c[nH]c2ccccc12)NC(C)=O	u	n	n	n	n	n
N#Cc1cc(O)c(-n2nnc3ccccc32)cc1C#N	n	n	n	n	n	n
Cc1c(P(=S)(c2ccccc2)c2ccccc2)c2ccccc2n1C/C=C/c1ccccc1	n	x	x	n	x	x
O=C(NCc1ccco1)C1Cc2ccccc2CN1S(=O)(=O)c1ccccc1F (stereo not given)	n	x	u	n	15.8µM	n
CCN(C(=O)CN1C(=O)S/C(=C\c2cccc(Cl)c2)C1=O)C1CCS(=O)(=O)C1 (stereo not given)	n	n	11.2µM	n	n	n
COc1ccccc1CN(C)C(=O)c1cccc(S(=O)(=O)N2CCN(Cc3ccccc3)CC2)c1	n	x	n	n	n	n
O=C1/C(=C/c2cccs2)SC(=S)N1NS(=O)(=O)c1ccccc1	n	n	n	n	n	n
Cn1c(SCc2cc(=O)c3cc(Cl)ccc3[nH]2)nnc1-c1ccccc1	x	x	n	n	n	n
CCc1c(C)nc2nncn2c1Nc1ccc(C(C)C)cc1	u	x	n	n	n	n
O=C(Cc1csc(-c2ccccc2)n1)NCc1cccs1	n	n	n	n	n	n
C=CCOC(=O)C1=C(C)NC(SCC(N)=O)=C(C#N)C1c1ccc(C)cc1 (stereo not given)	n	n	n	n	n	n
CCc1ccc(NC(=O)C2CCN(S(=O)(=O)c3ccc4c(c3)CC(C)N4C(C)=O)CC2)cc1 (stereo not given)	16.4µM	x	n	n	n	n
C=CCn1c(C)cc(C(=O)CN2C(=O)c3ccccc3S2(=O)=O)c1C	0.65µM	x	n	n	n	n
Cc1cc(C)c(S(=O)(=O)c2ccccc2)c(OC(=O)c2c(F)cccc2F)n1	u	n	n	n	n	n
COC(=O)c1ccc(-c2ccc(C3C4C=CCC(C)C4C(=O)N3Cc3ccccc3)c(F)c2)cc1 (stereo not given)	10.3µM	x	x	n	n	n
COc1ccc(C(=O)O)cc1COc1ccc(NC(C)=O)cc1	n	x	x	n	x	x
SMILES	Nrf2 inh	GALK inh	Nrf2 activator	A549 viability	rTrxR1 inhibitor	TrxR1 substrate
O=C(COC(=O)/C=C/c1ccco1)Nc1cc(S(=O)(=O)N2CCOCC2)ccc1Cl	n	x	n	n	35.5µM	n
Oc1ccc(N=Nc2ccc3ccccc3c2)cc1	2.59µM	n	n	n	n	n
CCc1ccc2[nH]cc(S(=O)(=O)c3ccc(C(C)C)cc3)c(=O)c2c1	n	x	n	n	n	n
CC(C)C(=O)NC(c1ccccc1)c1cc([N+](=O)[O-])c2cccnc2c1O (stereo not given)	u	x	n	n	n	n
COc1ccc(C[C@@H]2OC3(C=CC(=O)C=C3)O[C@H]2Cc2ccc(OC)cc2)cc1	u	x	n	u	0.562µM	n
CCc1ccccc1N(C)C(=O)c1cc2c(s1)-c1c(C)cccc1OC2	n	x	n	n	n	n
Cc1ccc(-c2csc3nc(C)n(-n4c(C)ccc4C)c(=O)c23)o1	n	n	n	n	18µM	n
CCCc1cc(Nc2c(C)n(C)n(-c3ccccc3)c2=O)n2c(nc3ccccc32)c1C#N	n	n	n	n	u	n
O=C(N/N=C1\C/C(=N\NC(=O)c2ccncc2)c2ccccc21)c1ccncc1	7.3µM	n	u	u	n	n
CCc1ccccc1NC(=S)NCCSc1ccc(Cl)cc1	23.1µM	n	n	u	n	n
CC(C)C(C)NC(=O)COc1ccc(Sc2ccc(OCC(=O)NC(C)C(C)C)cc2)cc1 (stereo not given)	21µM	n	n	n	n	n
O=C(/C=C/c1cn(-c2ccccc2)nc1-c1cccnc1)N1CCCC1	n	n	n	u	n	n
CC(=O)Nc1ccc(NC(=O)c2nc(S(=O)(=O)Cc3ccccc3)ncc2Cl)cc1	n	n	n	n	n	n
Clc1ccccc1/C=C/C=N/Nc1nc(N2CCOCC2)nc(N2CCOCC2)n1	n	n	n	n	n	n
COC(=O)/C(=C\c1ccc([N+](=O)[O-])o1)NC(=O)c1ccccc1	u	n	n	n	32µM	n
Cc1cccc(C)c1OC1(c2ccccc2)OC(=O)c2ccccc21 (stereo not given)	u	n	n	u	n	n
COc1cc(C(=O)Nc2sc(C)c(C)c2C(=O)O)cc(OC)c1OC	n	n	n	n	n	n
CCOC(=O)c1ccc(S(=O)(=O)N2CCN(c3nc(-c4ccccc4)nc4ccccc34)CC2)cc1	u	x	x	n	n	n
CCc1ccc2[nH]c(=O)c(CN(Cc3cccs3)Cc3nnnn3Cc3ccccc3)cc2c1	u	x	x	u	n	n[0.0914 µM]
C1=Cc2ccccc2/C1=C\c1cc[cH-]c1.[Fe+2].c1cc[cH-]c1	x	x	x	x	3.16µM	n
O=C1CC(c2ccco2)CC2=C1C(c1cccnc1)n1nc(C(F)(F)F)nc1N2 (stereo not given)	n	x	x	n	n	n
CS(=O)(=O)N1CCc2cc(-c3csc(NC(=O)Cc4ccccc4)n3)ccc21	21µM	n	n	n	n	n
COc1ccc(CCNc2oc(/C=C/c3cc(OC)c(OC)c(OC)c3)nc2C#N)cc1OC	n	x	n	n	n	n
Cc1ccc(C)c(NC(=S)NCCSc2ccc(Cl)cc2)c1	n	n	n	u	n	n[11.4 µM]
Cc1ccc(NC(=O)O/N=C/c2c(C)nn(C(C)(C)C)c2C)cc1Cl	0.33µM	n	n	n	n	n

Screening results (PubChem BioAssay)
